Screening results deposited in PubChem by National Center for Advancing Translational Sciences (NCATS).
Sm TGR block: qHTS Assay for the Inhibitors of Schistosoma Mansoni Peroxiredoxins; Schistosoma mansoni thioredoxin glutathione reductase (TGR), Q962Y6; Potency, µM (highest dose often 114 µM), for inactives: at the top dose activity change, negative = inhibition, most hits filed as inhibitors; purified TGR, DTNB reduction, TNB absorbance 405 nm; 360,000 tested, 3% active; active = well fitted inhibition curve with a large enough effect; inconclusive = small, poorly fitted or top-dose-only effect; inactive = no such curve, though single readings can be large or run the other way; note: % is set by controls: 0 for no effect and ±100 for the full control effect; nearly all actives have a fitted effect of over 60% in size
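First, TGR (20 nM dispensed) and NADPH were mixed with compound. Second, a 15 min room-temperature incubation followed. Third, further NADPH and then DTNB were added to start the reaction. Finally, TNB absorbance was monitored kinetically.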
SARS PLP yeast: qHTS of Yeast-based Assay for SARS-CoV PLP; S. cerevisiae expressing SARS-CoV PLpro, growth rescue; 330,000 tested, 0.19% active; Potency, µM (series often up to 32.9 µM), inactives show top-dose activity, positive = growth rescue, hits mostly activators; calls by dose curve; note: 0% is about no effect; nearly all actives have a fitted effect of over 55% in size
* hit, by the source's call; ? = inconclusive; / = not tested or not shown; [ ] = dose if it differs, or a comment. Hits are enriched below; roughly 3% of the tested compounds scored in any of these assays. Potency is the fitted concentration of half-maximal effect.

SMILES	Sm TGR block	SARS PLP yeast
COCCn1c(SCC(=O)N2CCC(C)CC2)nc2ccccc2c1=O	0%	4%
CCOc1ccc2nc(N3CCN(C(=O)CS(=O)(=O)c4ccc(F)cc4)CC3)sc2c1	1%	/
Cc1occc1C(=O)NCCCCc1ccccc1	20µM*	-23%
COc1ccc(CN(C)Cc2c(O)ccc3ccccc23)cc1	3.2µM*	-1%
Cc1ccc(S(=O)(=O)N(CCc2ccccc2)CC(=O)Nc2ccc(Br)cc2)cc1	8%	/
CC1(C)CC(=O)C=C(OC(=O)c2ccc(Cl)cc2)C1	14µM*	10%
O=C(O)CCn1cc(C=C2C(=O)NC(=S)NC2=O)c(-c2cccc(Cl)c2)n1	32µM*	0%
CCN(CC)c1ccc2c(c1)oc(=O)c1c(Cl)cc(=O)oc12	6.3µM*	-18%
CCc1ccc(CN(Cc2ccco2)c2cnc(S(C)(=O)=O)nc2C(=O)Nc2ccc(C)c(Cl)c2)cc1	-1%	/
Cc1ccc(C)c(Nc2nnc(-c3ccc(C)c(S(=O)(=O)N4CCN(C)CC4)c3)c3ccccc23)c1	-5%	/
Cc1ccc(Cl)cc1NC(=O)CCn1c(=O)c2cccn2c2cccnc21	2%	/
Oc1cccc(C(Nc2ccccn2)c2ccc3cccnc3c2O)c1Cl (stereo not drawn)	3.2µM*	/
Cc1cccc2sc(NNC(=O)c3ccc(S(=O)(=O)N4CCCC(C)C4)cc3)nc12 (stereo not drawn)	-17%	8.9µM*
Cc1cc(C)cc(-n2c(SCC(N)=O)nc3c([nH]c4ccccc43)c2=O)c1	-8%	/
CC(C)c1nc(N2CCN(C(=O)c3ccccc3)CC2)c(C#N)c2c1COC(C)(C)C2	11%	-2%
NC(=O)c1cccn1-c1ncc(C(F)(F)F)cc1Cl	10%	1%
O=C(Cn1c(=O)oc2cc(S(=O)(=O)N3CCCCCC3)ccc21)Nc1ccc(F)cc1F	-12%	/
COc1ccc(-c2c3c(=O)n(C)c(=O)n(C)c3cn2Cc2cccnc2)cc1	?	0%
Cc1cc2oc(C(=O)Nc3nc(-c4ccccc4)ns3)c(C)c2cc1Cl	0%	/
O=C(Nc1ccccc1Cl)[C@H](CSCc1ccccc1)N1Cc2ccccc2C1=O	-7%	/
O=C1COc2cc(S(=O)(=O)CCC(=O)N3CCN(c4ccccc4)CC3)c(Cl)cc2N1	42%	/
Cc1sc(NC(=O)c2ccco2)c(C(c2cccnc2)N2CCN(c3ccc(F)cc3)CC2)c1C (stereo not drawn)	22µM*	-17%
C=C1CC[C@@]2(O)[C@H]3Cc4ccc(O)c5c4[C@@]2(CCN3CC2CC2)[C@H]1O5	-10%	0%
COc1ccc(-c2noc(CSc3nnc(Cc4ccccc4)n3-c3ccccc3)n2)cc1OC	-6%	/
COC(=O)CN1C(=O)CSc2ccc(S(=O)(=O)Nc3c(C)cc(C)cc3C)cc21	2%	/
SMILES	Sm TGR block	SARS PLP yeast
Cc1ccccc1N1C(=O)NC(=O)/C(=C\c2cc(Br)c(N3CCOCC3)o2)C1=O	?	-7%
O=C(COc1ccc(Cl)cc1)Nc1ccc2nc(SCC(=O)N3CCOCC3)sc2c1	-12%	/
COc1ccc(C/C(C)=N/NC(=S)Nc2ccc(Cl)cc2)cc1	5%	2%
N#C[C@@H]1[C@@H]2C(=O)N(c3ccc4c(c3)OCCO4)C(=O)[C@@H]2C2c3ccccc3C=CN21 (stereo partly drawn)	?	-13%
CCOC(=O)c1ccc(N2C(=O)CC(C)(CC)CC2=O)cc1	1%	0%
CC1CCCC(C)N1C(=O)COC(=O)/C=C/c1ccco1 (stereo not drawn)	/	-1%
Cc1oc(-c2ccccc2F)nc1CS(=O)CC(=O)N1CCC2(CC1)OCCO2 (stereo not drawn)	28µM*	3%
Cc1ccc(CNS(=O)(=O)c2c(C(=O)N3CCCCCC3)c(C)n(C)c2C)cc1	1%	-11%
CCOc1ccc(Sc2cc(C(=O)NCCc3ccc(OC)c(OC)c3)c3ccccc3n2)cc1	8%	/
Cc1ccc(C(C)C)c(OCC(=O)Nc2ccc(O)c(-c3nc4cc(Cl)ccc4o3)c2)c1	-5%	/
CC(=O)Nc1ccc(NC(=S)NC(=O)/C=C/c2ccco2)cc1	18µM*	5%
CS/C(=N\S(=O)(=O)c1ccc(Cl)cc1)c1ccccc1	-8%	-11%
O=C(Cn1c(=O)n(Cc2nc(-c3ccccc3)no2)c(=O)c2cc3c(cc21)OCO3)Nc1cccc(C(F)(F)F)c1	4%	/
CCCCN1C(=O)c2[nH]nc(-c3ccccc3O)c2C1c1ccc(OCc2ccccc2)c(OC)c1 (stereo not drawn)	10%	/
Cc1cc(C(=O)COC(=O)c2ccccc2O)c(C)n1CC1CCCO1 (stereo not drawn)	-2%	11%
COc1ccc(C(=O)c2oc3ccccc3c2NC(=O)COc2ccccc2)cc1	60%	/
CCCCCn1c(=O)[nH]c2cc(C(=O)Nc3ccc(F)c(F)c3)ccc2c1=O	4%	/
CCCn1c(=O)c2sccc2n2c(CCCC(=O)Nc3ccc(Oc4ccc(Cl)cc4)cc3)nnc12	6%	/
COc1ccc(C(C)=O)cc1COc1cccnc1[N+](=O)[O-]	?	0%
CCOC(=O)CN1C(=O)N(c2ccc(C)c(C)c2)S(=O)(=O)c2ccccc21	2%	/
COc1ccc(-n2ccn(CC(=O)NCCc3ccccc3)c(=O)c2=O)cc1OC	22%	/
CCCC(=O)Nc1nnc(-c2ccco2)s1	?	-4%
COc1ccc(OC)c(C2CC(=O)Nc3c2c(=O)[nH]c2nc4ccccc4n32)c1 (stereo not drawn)	7%	/
CCN1CCN(C(c2cccc(OC)c2)c2c(O)cc(C)n(Cc3ccco3)c2=O)CC1 (stereo not drawn)	5.6µM*	/
CC(=O)ON1C(C)(C)Cc2noc(N)c2C1(C)C	-7%	7%
SMILES	Sm TGR block	SARS PLP yeast
CCOC(=O)/C=C/C(=O)OCC(=O)N1CCN(C(=O)c2ccco2)CC1	32µM*	1%
COc1cc(-c2cc3n(C)c(C)c(CCC(=O)O)c(=O)n3n2)cc(OC)c1OC	-2%	/
COC(=O)c1sccc1S(=O)(=O)N(CC(=O)Nc1ccccc1C)c1ccc(Cl)cc1	-1%	/
NC(=S)NNc1c(F)c(F)c(F)c(F)c1F	40µM*	-5%
O=C(Nc1ccccc1N1CCCC1)c1ccc(Br)o1	-28%	-14%
CC1=C(C(=O)Nc2ccc(C)cc2C)C(c2sccc2C)n2ncnc2N1 (stereo not drawn)	2%	/
CCCCNC(=O)CS(=O)Cc1nc(-c2ccc(C)cc2)oc1C (stereo not drawn)	45µM*	8%
CC(C)Cn1c([N+](=O)[O-])nc2c1c(=O)[nH]c(=O)n2C	22µM*	12%
C=CCN1C(=O)/C(=C/c2ccc(-c3ccc(F)cc3)o2)SC1=S	25µM*	0%
N#Cc1ccccc1NC(=S)NC(=O)c1cccs1	3.5µM*	-16%
CC(=O)Nc1nnc(SCc2cc(=O)c3cc(C)ccc3[nH]2)s1	-3%	/
Cc1cc(C)nc(SCC(=O)NCc2ccco2)n1	56µM*	2%
Cc1ccc(CNS(=O)(=O)c2c(C(=O)N3CCCCC3)c(C)n(C)c2C)o1	35µM*	-5%
NS(=O)(=O)c1ccc(N=Nc2ccc(=O)[nH]c2O)cc1	22µM*	2%
Cc1ccc(S(=O)(=O)NCCOC(=O)Nc2sc(=S)n(C)c2C)cc1	11µM*	-11%
COc1ccccc1/C=C/c1nc(S(=O)(=O)c2ccccc2)c(NCCN(C)C)o1	22µM*	0%
CCN(CC)c1ccc(C(=O)N2CCC(c3ccncc3)CC2)cc1	-14%	/
